This passage reports Potency, outcome and activity change, positive = activation results from PubChem BioAssay (Tox21).

Test [1] can be described thus: qHTS assay to identify small molecule antagonists of the estrogen related receptor (ERR) signaling pathway from Tox21 library - cell viability counter screen (AID 1224834). Further: nearly all actives have a fitted effect of over 30% in size. Further: potency means the concentration at half of the fitted maximal effect. The settings on record: ERR reporter cells viability, CellTiter-Fluor, 17.5 h; series mostly up to 92.4 µM. The method, boiled down:
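ERR reporter cells, 2,000 per well, rested 6 h, then exposed to compound in DMSO for 17.5 hours at 37 C. Viability read as fluorescence after 30 min with CellTiter-Fluor.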

The target in test [2] is Luciferin 4-monooxygenase (Photinus pyralis) (UniProt P08659). In words: qHTS assay to identify small molecule inhibitors of firefly luciferase (AID 1224835). Further: nearly all actives have a fitted effect of over 25% in size. The conditions noted are these: purified P. pyralis luciferase, luminescence inhibition; series mostly up to 115 µM. The method, boiled down:
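Inhibition of purified Photinus luciferase is measured by luminescence. Substrate levels (D-luciferin, ATP) sit at their KM values. Each compound is tested in a concentration series.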

The nature of test [3]: qHTS assay to identify small molecule agonists of the constitutive androstane receptor (CAR) signaling pathway - cell viability counter screen (AID 1224836). Further: nearly all actives have a fitted effect of over 45% in size. Further: potency means the concentration at half of the fitted maximal effect. The settings on record: HepG2-CYP2B6-hCAR viability, CellTiter-Fluor, 23 h, PK11195 added to every well; series mostly up to 92.4 µM. Summed up:
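Counter screen multiplexed with the CAR reporter readout: HepG2 cells co-transfected with hCAR and the CYP2B6-2.2kb construct receive a 15-concentration compound series and 0.75 uM PK11195 (final), then CellTiter-Fluor fluorescence is read after 23 h.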
On the technique in general: In qHTS, concentration-response curves come from the screen itself.

Test [4] has as its target Nuclear receptor subfamily 1 group I member 3 (Homo sapiens) (UniProt Q14994). In words: qHTS assay to identify small molecule antagonists of the constitutive androstane receptor (CAR) signaling pathway (AID 1224838). Further: nearly all actives have a fitted effect of over 40% in size. Further: potency means the concentration at half of the fitted maximal effect. The settings on record: HepG2-CYP2B6-hCAR luciferase, CITCO-stimulated, 24 h; series mostly up to 92.4 µM. The method, boiled down: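 HepG2 cells stably carrying hCAR and a CYP2B6-2.2kb luciferase reporter, seeded 4 hrs before compound (15 concentrations). Stimulated with 50 nM CITCO for 24 hr at 37 C. ONE-Glo luminescence read after 30 min at room temperature.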

Test [5] has the same target. In words: qHTS assay to identify small molecule agonists of the constitutive androstane receptor (CAR) signaling pathway (AID 1224839). Further: nearly all actives have a fitted effect of over 15% in size. The conditions noted are these: HepG2 hCAR CYP2B6-luciferase, agonist mode, 24 h; series mostly up to 92.4 µM. Summed up:
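A 15-concentration quantitative screen uses HepG2 cells co-transfected stably with human CAR and CYP2B6-2.2kb reporter. Treatment lasts 24 h with 0.75 uM PK11195 final present; ONE-Glo luminescence is the signal.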

The nature of test [6]: qHTS assay to identify small molecule antagonists of the estrogen related receptor signaling pathway with the pleiotropic PPARgamma coactivator (PGC) from Tox21 10K library - cell viability counter screen (AID 1224840; active means well fitted cell-killing curve with a large enough effect in the repeat runs, not every such curve was filed as active; further: nearly all actives have a fitted effect of over 40% in size; further: potency means the concentration at half of the fitted maximal effect). The settings on record: PGC/ERR reporter cells viability, CellTiter-Fluor, 17.5 h; series mostly up to 92.4 µM. Summed up:
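PGC/ERR cells (2,000/well) plated 6 h, then compound-treated for 17.5 h at 37 C. Viability measured by CellTiter-Fluor fluorescence after 30 min at 37 C, multiplexed with the pathway assay.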

The nature of test [7]: qHTS assay to identify small molecule agonists of the hypoxia (HIF-1) signaling pathway - cell viability counter screen (AID 1224844; calls by dose curve; further: nearly all actives have a fitted effect of over 50% in size; further: potency means the concentration at half of the fitted maximal effect). The conditions noted are these: HRE-bla ME-180 viability, CellTiter-Glo luminescence, 17 h; series mostly up to 76.8 µM. The method, boiled down:
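HRE-bla ME-180 cells, 2,000/well in 0.5% dialyzed FBS medium, treated 17 h at 37C with compounds. Viability read in the same wells as the bla reporter, by CellTiter-Glo luminescence after 30 min at room temperature.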

A short description of test [8]: qHTS assay to identify small molecule agonists of H2AX (AID 1224845; active means well fitted activation curve with a large enough effect in the signal ratio in the repeat runs, not every such curve was filed as active; the % refers to the signal ratio). The conditions noted are these: CHO-K1 phospho-H2AX Ser139 HTRF, 3 h; series mostly up to 154 µM. The method, boiled down:
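Phospho-H2AX Ser139 measured by HTRF (ex 320 nm; em 665 and 620 nm) after 24 hr antibody incubation. Compounds, 15 concentrations, 0.76% DMSO, were applied to CHO-K1 cells for 3hr at 37C before lysis.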

Test [9] in a line: qHTS assay to identify small molecule agonists of the hypoxia (HIF-1) signaling pathway (AID 1224846; active means well fitted activation curve with a large enough effect in the signal ratio in the repeat runs, not every such curve was filed as active; the % refers to the signal ratio). The conditions noted are these: HRE-bla ME-180 cells, beta-lactamase ratio, 17 h; series mostly up to 76.8 µM. The method, boiled down: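 HRE-bla ME-180 beta-lactamase reporter cells in medium with 0.5% dialyzed FBS, pre-incubated 5 h then exposed to compounds 17 h at 37C, 5% CO2; reporter induction read with CCF4-AM FRET substrate.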

Test [10] is described as follows: qHTS assay to identify small molecule agonists of H2AX - cell viability counter screen (AID 1224847; calls by dose curve; further: top concentration of the series differs between compounds; nearly all actives have a fitted effect of over 30% in size). The settings on record: CHO-K1 viability, CellTiter-Glo luminescence, 3 h; series mostly up to 154 µM. The method, boiled down: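 We seed wild-type CHO-K1 cells overnight, treat them for 3 hr at 37C with compounds in 15-concentration series, and quantify remaining viability by CellTiter-Glo luminescence.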

Test [11] in a line: qHTS RealTime-Glo MT Cell Viability Assay in HepG2 cells - 24 hour (AID 1224867). Further: nearly all actives have a fitted effect of over 50% in size. The conditions noted are these: RealTime-Glo luminescence; series mostly up to 76.8 µM. The method, boiled down:
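Real-time, nonlytic viability: 600 HepG2 cells/well mixed with NanoLuc enzyme plus prosubstrate; 5 h settle, compound (DMSO) added by pintool; luminescence monitored over 40 h at 37 C.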

A short description of test [12]: A CellTox Green Cytotoxicity Assay to monitor cytotoxicity in HEK293 cells - 0 hour (AID 1224869). Further: nearly all actives have a fitted effect of over 50% in size. The settings on record: CellTox Green fluorescence; series mostly up to 76.8 µM. Summed up: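 HEK293 cells, 600/well, were preincubated 5 hours and then exposed to compounds at 37 C for up to 40 hours. A cell-impermeant cyanine dye staining dead-cell DNA was read by fluorescence at 0, 8, 16, 24, 32 and 40 h time points.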

Test [13] can be described thus: qHTS RealTime-Glo MT Cell Viability Assay in HepG2 cells - 40 hour (AID 1224870). Further: nearly all actives have a fitted effect of over 50% in size. The settings on record: RealTime-Glo luminescence; series mostly up to 76.8 µM. Summed up:
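Real-time viability: cells seeded at 600 per well together with NanoLuc and cell-permeant prosubstrate, compounds added after 5 h incubation. Luminescence tracked at 0, 8, 16, 24, 32 and 40 h of exposure.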

A short description of test [14]: qHTS assay to identify small molecule antagonists of the constitutive androstane receptor (CAR) signaling pathway - cell viability counter screen (AID 1224837). Further: nearly all actives have a fitted effect of over 45% in size. Further: potency means the concentration at half of the fitted maximal effect. The conditions noted are these: HepG2-CYP2B6-hCAR viability, CellTiter-Fluor, 23 h, co-treated with 50 nM CITCO; series mostly up to 92.4 µM. Summed up: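 HepG2 cells stably carrying hCAR and CYP2B6-2.2kb reporter, stimulated with 50 nM CITCO and compounds at 15 concentrations for 23 h at 37 C. Viability measured by CellTiter-Fluor fluorescence.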

Test [15] can be described thus: qHTS assay to identify small molecule antagonists of the estrogen related receptor signaling pathway with the pleiotropic PPARgamma coactivator (PGC) from Tox21 10K library (AID 1224841; call rule not given here). The settings on record: PGC/ERR reporter cell line, ONE-Glo luciferase, 18 h; series mostly up to 92.4 µM. The method, boiled down: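 PGC/ERR cell line, 2,000 cells/well, pre-incubated 6 hours at 37 C, then exposed to compounds for 18 hours at 37 C; luciferase read with One-Glo luminescence after 30 min at room temperature.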

Test [16] can be described thus: qHTS assay to identify small molecule agonists of the estrogen related receptor signaling pathway with the pleiotropic PPARgamma coactivator (PGC) from Tox21 10K library (AID 1224842). Further: nearly all actives have a fitted effect of over 15% in size. The settings on record: PGC/ERR reporter cell line, luciferase ONE-Glo, 18 h; series mostly up to 92.4 µM. Summed up:
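Luminescence from One-Glo (30 min, room temperature) measured after PGC/ERR cells had 18 h at 37 C with pinned compound (23 nL in DMSO). Cells had been seeded at 2,000 per well and pre-incubated 6 h.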

Test [17] deals with Thyrotropin receptor (Homo sapiens) (UniProt P16473). In words: qHTS assay to identify small molecule agonists of the thyroid stimulating hormone receptor (TSHR) signaling pathway (AID 1224843; calls by dose curve; further: nearly all actives have a fitted effect of over 45% in size). The settings on record: TSHR-HEK293 cells, cAMP HTRF, agonist mode, 30 min; series mostly up to 92.4 µM. Summed up:
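HEK293 cells stably bearing the thyrotropin receptor were plated at 800 cells/well and challenged with compound (30 min, RT). Accumulated cAMP was quantified via cAMP-d2 competing for cryptate-tagged antibody.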

Test [18] in a line: qHTS assay to identify small molecule antagonists of the estrogen related receptor (ERR) signaling pathway from Tox21 library (AID 1224848). Further: nearly all actives have a fitted effect of over 50% in size. The settings on record: ERR reporter cell line, luciferase antagonist mode, 18 h; series mostly up to 92.4 µM. Summed up: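 Reading was by luminescence 30 min after ONE-Glo addition. Before that, ERR cells at 2,000 per well had rested 6 h at 37 C/5% CO2 and then received pin-tooled compounds in DMSO for 18 h at 37 C.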

Test [19] is described as follows: qHTS assay to identify small molecule agonists of the estrogen related receptor (ERR) signaling pathway from Tox21 library (AID 1224849; calls by dose curve; further: nearly all actives have a fitted effect of over 15% in size). The conditions noted are these: ERR reporter cell line, ONE-Glo luciferase, 18 h; at 92.4 µM (top of the series) unless noted. Summed up: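 ERR reporter cells (NTP line) pre-incubated 6 hours at 37 C, then exposed to compounds for 18 hours at 37 C. ONE-Glo luciferase luminescence was read after 30 minutes at room temperature.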

The nature of test [20]: qHTS RealTime-Glo MT Cell Viability Assay in HEK293 cells - 32 hour (AID 1224868). Further: nearly all actives have a fitted effect of over 50% in size. Further: potency means the concentration at half of the fitted maximal effect. The conditions noted are these: RealTime-Glo luminescence; series mostly up to 76.8 µM. Summed up: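 Cells + reagent dispensed (600 cells/well, HEK293) → 5 h at 37 C/5% CO2 → 23 nL compound in DMSO pinned → 40 h at 37 C → luminescence read at 0, 8, 16, 24, 32, 40 h.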

SMILES strings stand for the structures. Values without a mark were called inactive. Records with an inconclusive call do not appear. The source made the active and inactive calls. Unless noted, the call rests on the fitted dose curve; in most records, active means well fitted curve in the direction sought with a large enough effect in the repeat runs; inconclusive means weak or mixed curves; inactive means no such curve, though single readings can be large; an effect the other way counts as inactive or inconclusive.
On the % scale 0 is the no-effect control and ±100 the full control effect.

Chain of Thyrotropin receptor (Homo sapiens) (P16473 whole entry, looked up): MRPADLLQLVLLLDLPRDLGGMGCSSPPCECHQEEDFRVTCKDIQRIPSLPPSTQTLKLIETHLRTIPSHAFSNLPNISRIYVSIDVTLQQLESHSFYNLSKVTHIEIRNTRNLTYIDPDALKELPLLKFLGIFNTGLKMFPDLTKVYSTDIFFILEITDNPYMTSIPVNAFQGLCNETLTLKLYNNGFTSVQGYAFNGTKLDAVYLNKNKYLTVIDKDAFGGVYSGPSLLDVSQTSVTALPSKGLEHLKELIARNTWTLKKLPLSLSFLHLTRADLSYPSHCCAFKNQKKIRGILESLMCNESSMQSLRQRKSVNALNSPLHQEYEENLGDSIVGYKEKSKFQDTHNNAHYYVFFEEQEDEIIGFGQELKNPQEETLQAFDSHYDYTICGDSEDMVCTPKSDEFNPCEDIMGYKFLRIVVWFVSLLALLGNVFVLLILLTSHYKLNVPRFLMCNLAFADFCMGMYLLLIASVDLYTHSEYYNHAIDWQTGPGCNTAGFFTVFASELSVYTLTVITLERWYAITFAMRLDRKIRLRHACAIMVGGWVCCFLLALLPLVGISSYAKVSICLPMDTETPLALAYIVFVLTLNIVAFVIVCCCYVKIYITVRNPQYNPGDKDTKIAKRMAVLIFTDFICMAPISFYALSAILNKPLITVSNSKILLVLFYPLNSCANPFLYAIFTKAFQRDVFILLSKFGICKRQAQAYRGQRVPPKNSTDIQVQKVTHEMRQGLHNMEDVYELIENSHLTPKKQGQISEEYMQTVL
Chain of Nuclear receptor subfamily 1 group I member 3 (Homo sapiens) (Q14994 whole entry, looked up): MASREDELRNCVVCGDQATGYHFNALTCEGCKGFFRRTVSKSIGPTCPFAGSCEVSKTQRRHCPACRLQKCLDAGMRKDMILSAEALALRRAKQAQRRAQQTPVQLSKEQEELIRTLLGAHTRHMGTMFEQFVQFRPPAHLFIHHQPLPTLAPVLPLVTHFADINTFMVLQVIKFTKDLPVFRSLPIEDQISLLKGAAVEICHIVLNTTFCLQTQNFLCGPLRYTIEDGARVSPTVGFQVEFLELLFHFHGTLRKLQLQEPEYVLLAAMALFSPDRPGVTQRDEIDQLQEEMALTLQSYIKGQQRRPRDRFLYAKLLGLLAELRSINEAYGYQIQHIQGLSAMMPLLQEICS
Chain of Luciferin 4-monooxygenase (Photinus pyralis) (P08659 whole entry, looked up): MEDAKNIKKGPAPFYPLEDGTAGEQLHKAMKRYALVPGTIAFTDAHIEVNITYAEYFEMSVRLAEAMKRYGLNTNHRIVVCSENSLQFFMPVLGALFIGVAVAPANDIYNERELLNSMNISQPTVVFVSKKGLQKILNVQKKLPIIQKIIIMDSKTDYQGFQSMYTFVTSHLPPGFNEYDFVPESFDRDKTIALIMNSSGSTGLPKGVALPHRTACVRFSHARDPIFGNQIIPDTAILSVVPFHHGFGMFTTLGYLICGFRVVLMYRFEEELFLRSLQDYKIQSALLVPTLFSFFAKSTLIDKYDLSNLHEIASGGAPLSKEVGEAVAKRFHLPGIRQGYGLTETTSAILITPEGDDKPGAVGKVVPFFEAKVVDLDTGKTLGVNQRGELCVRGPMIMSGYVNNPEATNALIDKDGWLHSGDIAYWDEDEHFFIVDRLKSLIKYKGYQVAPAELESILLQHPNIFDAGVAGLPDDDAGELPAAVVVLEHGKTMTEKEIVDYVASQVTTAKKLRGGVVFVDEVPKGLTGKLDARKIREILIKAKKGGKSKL

`ClC(Cl)C(Cl)Cl`: the Potency entry in test [1], in test [2], in test [3], in test [4], in test [5] and in [6] was “inactive” throughout. Moreover, the Potency entry in test [7], in test [8], in test [10], in test [11], in [12] and in test [13] was “inactive” in each case. For the same molecule, the outcome in [9] was inactive.

In the case of `C[C@@H]1CN(C2CCC(C#N)(c3ccc(F)cc3)CC2)CC[C@]1(C(=O)O)c1ccccc1` (some centres undefined), the Potency entry in [1], in test [3], in [14], in test [4], in test [5] and in test [6] was “inactive” throughout. Also, the Potency result in test [15], in test [17], in test [7], in [8], in test [10] and in [18] was “inactive” throughout. Further, the Potency result in test [11], in [20], in test [12] and in test [13] was “inactive” throughout. For the same molecule, the outcome in test [16] was inactive. The activity change, positive = activation in test [19] was 0.0799% [at 42.5 µM].

On to `COc1cccc2c1cc([N+](=O)[O-])c1c(C(=O)O)cc3c(c12)OCO3`, for which the Potency in test [1] is 30.6 µM (active); in [3], 27.3 µM (active); in test [14] it was 27.3 µM (active); in [4], 12.2 µM (active); in [6] it was 30.6 µM (active); in [7], 54.9 µM (active). In test [20], the Potency is 2.45 µM (active). For the same molecule, the Potency result in [5], in [15], in [17], in test [10], in test [11] and in test [12] was “inactive” in each case. Further, the Potency entry in test [13] is “inactive”. In addition, in test [16], the call was inactive. Besides, the activity change, positive = activation in [19] is -37.1%.

As to `Nc1n[nH]c(N)n1`, the Potency result in test [1], in [2], in test [5], in test [6], in [17] and in test [7] was “inactive” throughout. Moreover, the Potency result in test [8], in test [10], in [11] and in test [13] was “inactive” throughout. Also, the Potency in test [4] is 27.8 µM (active). Also, the result in test [9] was inactive.
